Measurements taken from PubChem BioAssay (EPA / NIEHS).
Records with an inconclusive call do not appear. Where a structure was tested more than once in an assay, its records may differ in their call. The source made the active and inactive calls. How the source made its calls, unless noted: active means hit-call score of the fitted dose curve at least 0.9, where 1 is the maximum; inactive means score below 0.9.

Columns and labels:
[1] = APR_HepG2_CellCycleArrest_24hr: Apredica 24-hour HepG2 Assay for Cell Cycle Arrest (AID 2282905); details: imaging, actives raise or lower the signal;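 further: cell cycle arrest scored as ratio of 2N to 4N nuclear DNA content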
Outline: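 Compounds (0.39 to 200 uM, final DMSO 0.5% v/v) are applied to HepG2 cells for 24 hours; cells are then fixed, permeabilized and nuclei labeled with Hoechst 33342. Automated imaging measures DNA content, and activity is fitted in both directions against DMSO.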

[2] = APR_HepG2_NuclearSize_24hr: Apredica 24-hour HepG2 Assay for Nuclear Size (AID 2282907); details: high-content imaging, actives raise or lower the signal
Outline: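 Nuclear size is measured by fluorescence high-content imaging of Hoechst-labelled HepG2 nuclei after 24 hr of treatment (0.39–200 uM, 0.5% DMSO). Cells are fixed in 3.7% formaldehyde before staining, and DMSO serves as the baseline for bidirectional curve fitting.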

[3] = APR_HepG2_CellLoss_24hr: Apredica 24-hour HepG2 Assay for Cell Loss (AID 2282908); details: high-content imaging;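 on AC50: fit in both directions so a hit may be cell loss or gain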
Outline: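 Nuclear count serves as the viability measure: treated cells are fixed, permeabilized and labelled with Hoechst 33342, and six images per well are analysed to identify valid nuclei. Doses span 0.39–200 uM, and activity in either direction is scored against DMSO.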

[4] = APR_HepG2_MicrotubuleCSK_24hr: Apredica 24-hour HepG2 Assay for Microtubule CSK Stabilty (AID 2282909); details: HepG2 microtubule cytoskeleton imaging, actives raise or lower the signal
Outline: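 Compounds were applied to HepG2 cells for 24 hours across 0.39–200 uM in duplicate, with final DMSO at 0.5% v/v. Fixed, permeabilized cells were labeled for alpha-tubulin and nuclei, and tubulin fluorescence was quantified by imaging, fitted bidirectionally against DMSO.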

[5] = APR_HepG2_MitoMembPot_24hr: Apredica 24-hour HepG2 Assay for Mitochondrial Membrane Potential (AID 2282911); details: imaging, actives raise or lower the signal
Outline: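 HepG2, 24 hr dosing, 10 concentrations 0.39–200 uM, 0.5% DMSO final. Live-cell MitoTracker Red CMXRos 250 nM 30 min, then 3.7% formaldehyde fix. HCS fluorescence imaging, 20x; bidirectional fit vs DMSO baseline.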

[6] = APR_HepG2_MitoMass_24hr: Apredica 24-hour HepG2 Assay for Mitochondrial Mass (AID 2282912); details: high-content imaging, actives raise or lower the signal
Outline: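 After 24 hr of treatment at 0.39 to 200 uM, HepG2 cells take up 250 nM MitoTracker Red CMXRos for 30 min and are then fixed with 3.7% formaldehyde. Per-well images are quantified, and any change in either direction is scored against solvent.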

[7] = APR_HepG2_p53Act_24hr: Apredica 24-hour HepG2 Assay for p53 Activation (AID 2282913); details: high-content imaging, actives raise or lower the signal;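 further: p53 protein immunofluorescence averaged per cell in HepG2 with Hoechst nuclei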
Outline: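 Read-out: Cy5 immunofluorescence for p53 in fixed, permeabilized HepG2, imaged by HCS with Hoechst-defined nuclei. Dosing was 24 hr at 0.39–200 uM in 0.5% DMSO. Curves were fitted bidirectionally relative to DMSO.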

[8] = APR_HepG2_CellCycleArrest_72hr: Apredica 72-hour HepG2 Assay for Cell Cycle Arrest (AID 2282914); details: high-content imaging, actives raise or lower the signal
Outline: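 HepG2, 72 hr exposure, 10-point 0.39–200 uM, duplicate, 0.5% DMSO final. Fix 3.7% formaldehyde 30 min RT, Triton X-100 0.5%, Hoechst 33342 2 ug/mL. ArrayScan 20x, six fields/well; DNA content per nucleus; bidirectional fit vs DMSO.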

[9] = APR_HepG2_CellLoss_72hr: Apredica 72-hour HepG2 Assay for Cell Loss (AID 2282915); details: high-content imaging
Outline: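 HepG2 cells exposed 72 h to compound at 0.39–200 uM (10 concentrations, duplicate) in 0.5% DMSO. Fixed with 3.7% formaldehyde and Hoechst 33342-stained. Imaged at 20x; nuclear count gives cell number, fitted bidirectionally versus DMSO.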

[10] = APR_HepG2_P-H2AX_72hr: Apredica 72-hour HepG2 Assay for H2AX Phosphorylation (AID 2282916); details: imaging, actives raise or lower the signal;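 further: phospho-histone H2A.x immunostain intensity per cell marking DNA damage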
Outline: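 Human hepatoma HepG2 cells are dosed across ten concentrations (0.39 to 200 uM, 0.5% v/v DMSO) and incubated 72 hr. Phospho-histone H2A.x is then detected by antibody staining alongside c-Jun and Hoechst, and quantified by automated fluorescence imaging.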

[11] = APR_HepG2_MitoMembPot_72hr: Apredica 72-hour HepG2 Assay for Mitochondrial Membrane Potential (AID 2282917); details: imaging, actives raise or lower the signal
Outline: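 HepG2 cells dosed 72 hr with compound at 0.39–200 uM in duplicate, 0.5% v/v DMSO final. Mitochondria stained with 250 nM MitoTracker Red CMXRos for 30 min before formaldehyde fixation, imaged by high-content fluorescence; bidirectional fit versus DMSO.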

[12] = APR_HepG2_MicrotubuleCSK_72hr: Apredica 72-hour HepG2 Assay for Microtubule CSK Stabilty (AID 2282919); details: HepG2 microtubule cytoskeleton, high-content imaging, actives raise or lower the signal
Outline: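 HepG2, 72 hr cmpd exposure, 0.39–200 uM (10 pts, duplicate), 0.5% DMSO. 3.7% formaldehyde fix, 0.5% Triton perm, anti-alpha-tubulin/Cy5 plus Hoechst. HCS fluorescence intensity; bidirectional fit vs DMSO baseline; taxol as positive control.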

[13] = APR_HepG2_P-H2AX_24hr: Apredica 24-hour HepG2 Assay for H2AX Phosphorylation (AID 2282920); details: high-content imaging, actives raise or lower the signal
Outline: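 HCS fluorescence imaging of phospho-H2A.x immunostain (with Hoechst 33342 nuclear counterstain) in HepG2 after 24 hr compound exposure; 10 concentrations, 0.39–200 uM, duplicate wells, 0.5% v/v DMSO. Gain or loss of signal fitted relative to DMSO baseline.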

[14] = APR_HepG2_StressKinase_72hr: Apredica 72-hour HepG2 Assay for Stress Kinase (AID 2282921); details: HepG2 stress kinase (phospho-c-Jun) imaging, actives raise or lower the signal
Outline: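 After a 72 h compound treatment spanning 0.39 to 200 uM, formaldehyde-fixed cells are labelled for phosphorylated c-Jun and nuclei, imaged by automated fluorescence microscopy, and activity is fitted in both directions relative to DMSO controls.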

[15] = APR_HepG2_StressKinase_24hr: Apredica 24-hour HepG2 Assay for Stress Kinase (AID 2282922); details: HepG2 stress kinase (phospho-c-Jun) imaging, actives raise or lower the signal
Outline: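 Read-out: phospho-c-Jun immunofluorescence (Cy3 secondary) quantified by high-content imaging at 20x, nuclei defined by Hoechst 33342. Human HepG2 liver cells dosed 24 hr, 0.39–200 uM, DMSO 0.5% v/v; gain or loss of signal fitted relative to DMSO.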

[16] = APR_HepG2_p53Act_72hr: Apredica 72-hour HepG2 Assay for p53 Activation (AID 2282923); details: high-content imaging, actives raise or lower the signal;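 further: average cellular p53 protein immunofluorescence intensity in HepG2 cells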
Outline: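 Imaging-based endpoint: after 72 hr compound exposure (up to 200 uM, 0.5% DMSO), fixed and permeabilized monolayers were labelled with anti-p53 antibody and imaged; signal change in either direction was fitted relative to DMSO controls.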

[17] = APR_HepG2_MitoMass_72hr: Apredica 72-hour HepG2 Assay for Mitochondrial Mass (AID 2282924); details: high-content imaging, actives raise or lower the signal;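 further: MitoTracker Red CMXRos stain intensity per cell imaged as mitochondrial mass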
Outline: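 Read-out: MitoTracker Red fluorescence intensity from automated imaging (20x, six fields per well) in human HepG2 liver cells. Dosing ran 72 hr, 0.39–200 uM, 0.5% DMSO; bidirectional curve fitting versus DMSO baseline.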

[18] = APR_HepG2_NuclearSize_72hr: Apredica 72-hour HepG2 Assay for Nuclear Size (AID 2282925); details: high-content imaging, actives raise or lower the signal
Outline: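 Read-out: nuclear diameter from Hoechst 33342 images (ArrayScan, 20x, six fields/well), via cell-cycle image analysis. HepG2 were dosed 0.39–200 uM for 72 hr in 0.5% DMSO. Bidirectional fit relative to DMSO.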

[19] = ATG_CRE_CIS: Attagene CIS-FACTORIAL HepG2 Assay for human cAMP Responsive Element (CRE) binding protein 3 (AID 2282926); details: HepG2 CRE cis-reporter, Attagene multiplexed mRNA; actives raise or lower the signal
Outline: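 Readout: fluorescently labelled reporter transcripts resolved by capillary electrophoresis after RT-PCR, taken 24 h post-dosing in transfected HepG2. Endogenous transcription factor activity drives each cis-element reporter; gain or loss of signal fitted relative to DMSO control.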

[20] = ACEA_ER_80hr: ACEA Biosciences xCELLigence Real-Time Cell Analysis on Estrogen Receptor Agonism for Proliferation (AID 2282667; active means hit-call score of the fitted dose curve at least 0.9, where 1 is the maximum); details: T47D proliferation, impedance (xCELLigence), 80 h
Outline: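 Impedance readout (RT-CES) of T47D proliferation at 80 h post-dose; gain of signal vs DMSO baseline. Compounds: 8 conc, 1:4 serial, top 100 uM final, ≤0.5% DMSO; biological duplicate.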

Measured: AC50

Cc1ccccc1N
inactive: [1] | [2] | [3] | [4] | [5] | [6] | [7] | [8] | [9] | [10] | [11] | [12] | [13] | [14] | [15] | [16] | [17] | [18] | [19]

CCC(C)(C)c1ccc(O)c(C(C)(C)CC)c1
active: [1] 28.1 µM | [2] 39.1 µM | [3] 40.5 µM | [5] 29.7 µM | [7] 32.1 µM | [8] 13.9 µM | [9] 37.4 µM | [13] 39.3 µM | [16] 29.7 µM | [17] 82.5 µM
inactive: [4] | [6] | [10] | [11] | [12] | [14] | [15] | [18] | [19]

CCCCCCCCC(=O)NCc1ccc(O)c(OC)c1
inactive: [20] | [19]

Cc1cc(=O)[nH]o1
inactive: [20] | [19]

O=c1[nH]c(=O)[nH]c(=O)[nH]1
active: [5] 61.3 µM | [11] 99.5 µM
inactive: [1] | [2] | [3] | [4] | [6] | [7] | [8] | [9] | [10] | [12] | [13] | [14] | [15] | [16] | [17] | [18] | [19]

C[C@@H]1C[C@@H]([C@H](O)CC2CC(=O)NC(=O)C2)C(=O)[C@@H](C)C1
active: [1] 1.19 µM | [3] 0.465 µM | [7] 21.7 µM | [8] 7.46 µM | [9] 0.415 µM | [12] 1.11 µM | [16] 4.8 µM | [19] 11.1 µM
inactive: [2] | [4] | [5] | [6] | [10] | [11] | [13] | [14] | [15] | [17] | [18] | [19]

CC(C)(C)CC(C)(C)c1ccc(O)cc1
inactive: [4] | [6] | [10] | [11] | [12] | [13] | [14] | [15] | [16] | [17] | [18] | [19]
active: [1] 161 µM | [2] 52.3 µM | [3] 46 µM | [5] 25.3 µM | [7] 35 µM | [8] 32 µM | [9] 43.4 µM

O=C(O)C(F)(F)C(F)(F)C(F)(F)C(F)(F)C(F)(F)C(F)(F)C(F)(F)C(F)(F)C(F)(F)C(F)(F)F
inactive: [2] | [5] | [11] | [12] | [14] | [18] | [19]
active: [1] 68.4 µM | [3] 83.1 µM | [4] 56.7 µM | [6] 76.3 µM | [7] 66.9 µM | [8] 68.8 µM | [9] 83.3 µM | [10] 90.6 µM | [13] 71.5 µM | [15] 73.8 µM | [16] 85.3 µM | [17] 72.9 µM
